# Like-named read-outs stand apart in the source and are kept apart here.
# Experiments:
# NTRK1 = conditions: read-out: apparent Kd, n = 1
# NUAK1 = conditions: read-out: apparent Kd, n = 1
substance,measurement,setting,value
Lestaurtinib,potency estimated from few doses,"NTRK1; compound concentrations:100 nM and 1000 nM (sheet 'Lestaurtinib' of Supplementary Table 1),run:Lestaurtinib_02606_R2,Plate:MR019",1.21 µM
same,potency estimated from few doses,"NTRK1; compound concentrations:100 nM and 1000 nM (sheet 'Lestaurtinib' of Supplementary Table 1),run:Lestaurtinib_02606_R3,Plate:MR019",1.6 µM
same,potency estimated from few doses,"NTRK1; compound concentrations:100 nM and 1000 nM (sheet 'Lestaurtinib' of Supplementary Table 1),run:Lestaurtinib_02624_R1,Plate:MR020",1.3 µM
same,potency estimated from few doses,"NTRK1; compound concentrations:100 nM and 1000 nM (sheet 'Lestaurtinib' of Supplementary Table 1),run:Lestaurtinib_02624_R2,Plate:MR020",0.614 µM
same,potency estimated from few doses,"NTRK1; compound concentrations:100 nM and 1000 nM (sheet 'Lestaurtinib' of Supplementary Table 1),run:Lestaurtinib_02624_R3,Plate:MR020",0.873 µM
same,potency estimated from few doses,"NTRK1; compound concentrations:100 nM and 1000 nM (sheet 'Lestaurtinib' of Supplementary Table 1),run:Lestaurtinib_02724_R2,Plate:MR021",0.691 µM
same,potency estimated from few doses,"NTRK1; compound concentrations:100 nM and 1000 nM (sheet 'Lestaurtinib' of Supplementary Table 1),run:Lestaurtinib_02724_R3,Plate:MR021",0.628 µM
same,potency estimated from few doses,"NTRK1; compound concentrations:100 nM and 1000 nM (sheet 'Lestaurtinib' of Supplementary Table 1),run:Lestaurtinib_02741_R1,Plate:MR023",0.772 µM
same,potency estimated from few doses,"NTRK1; compound concentrations:100 nM and 1000 nM (sheet 'Lestaurtinib' of Supplementary Table 1),run:Lestaurtinib_02741_R2,Plate:MR023",0.783 µM
same,potency estimated from few doses,"NTRK1; compound concentrations:100 nM and 1000 nM (sheet 'Lestaurtinib' of Supplementary Table 1),run:Lestaurtinib_02741_R3,Plate:MR023",1.33 µM
same,potency estimated from few doses,"NTRK1; compound concentrations:100 nM and 1000 nM (sheet 'Lestaurtinib' of Supplementary Table 1),run:Lestaurtinib_02748_R1,Plate:MR024",0.922 µM
same,potency estimated from few doses,"NTRK1; compound concentrations:100 nM and 1000 nM (sheet 'Lestaurtinib' of Supplementary Table 1),run:Lestaurtinib_02748_R2,Plate:MR024",0.951 µM
same,potency estimated from few doses,"NTRK1; compound concentrations:100 nM and 1000 nM (sheet 'Lestaurtinib' of Supplementary Table 1),run:Lestaurtinib_02752_R1,Plate:MR025",2.13 µM
same,potency estimated from few doses,"NTRK1; compound concentrations:100 nM and 1000 nM (sheet 'Lestaurtinib' of Supplementary Table 1),run:Lestaurtinib_02765_R2,Plate:MR026",0.528 µM
same,potency estimated from few doses,"NTRK1; compound concentrations:100 nM and 1000 nM (sheet 'Lestaurtinib' of Supplementary Table 1),run:Lestaurtinib_02766_R2,Plate:MR027",1.65 µM
same,potency estimated from few doses,"NTRK1; compound concentrations:100 nM and 1000 nM (sheet 'Lestaurtinib' of Supplementary Table 1),run:Lestaurtinib_02766_R3,Plate:MR027",1.44 µM
same,potency estimated from few doses,"NTRK1; compound concentrations:100 nM and 1000 nM (sheet 'Lestaurtinib' of Supplementary Table 1),run:Lestaurtinib_02768_R1,Plate:MR028",0.628 µM
same,potency estimated from few doses,"NTRK1; compound concentrations:100 nM and 1000 nM (sheet 'Lestaurtinib' of Supplementary Table 1),run:Lestaurtinib_02768_R2,Plate:MR028",0.897 µM
same,potency estimated from few doses,"NTRK1; compound concentrations:100 nM and 1000 nM (sheet 'Lestaurtinib' of Supplementary Table 1),run:Lestaurtinib_02795_R1,Plate:MR022",0.852 µM
same,potency estimated from few doses,"NTRK1; compound concentrations:100 nM and 1000 nM (sheet 'Lestaurtinib' of Supplementary Table 1),run:Lestaurtinib_02795_R2,Plate:MR022",1.24 µM
same,potency estimated from few doses,"NTRK1; compound concentrations:100 nM and 1000 nM (sheet 'Lestaurtinib' of Supplementary Table 1),run:Lestaurtinib_02802_R1,Plate:MR029",0.896 µM
same,potency estimated from few doses,"NTRK1; compound concentrations:100 nM and 1000 nM (sheet 'Lestaurtinib' of Supplementary Table 1),run:Lestaurtinib_02802_R3,Plate:MR029",0.943 µM
same,potency estimated from few doses,"NTRK1; compound concentrations:100 nM and 1000 nM (sheet 'Lestaurtinib' of Supplementary Table 1),run:Lestaurtinib_02896_R2,Plate:MR030",0.935 µM
same,potency estimated from few doses,"NTRK1; compound concentrations:100 nM and 1000 nM (sheet 'Lestaurtinib' of Supplementary Table 1),run:Lestaurtinib_03172_R1,Plate:MR031",1.44 µM
same,potency estimated from few doses,"NTRK1; compound concentrations:100 nM and 1000 nM (sheet 'Lestaurtinib' of Supplementary Table 1),run:Lestaurtinib_03172_R2,Plate:MR031",0.662 µM
same,potency estimated from few doses,"NTRK1; compound concentrations:100 nM and 1000 nM (sheet 'Lestaurtinib' of Supplementary Table 1),run:Lestaurtinib_03260_R1,Plate:MR033",0.898 µM
same,potency estimated from few doses,"NTRK1; compound concentrations:100 nM and 1000 nM (sheet 'Lestaurtinib' of Supplementary Table 1),run:Lestaurtinib_03260_R2,Plate:MR033",0.635 µM
same,potency estimated from few doses,"NUAK1; compound concentrations:100 nM and 1000 nM (sheet 'Lestaurtinib' of Supplementary Table 1),run:Lestaurtinib_02339_R1,Plate:MR001",0.0945 µM
same,potency estimated from few doses,"NUAK1; compound concentrations:100 nM and 1000 nM (sheet 'Lestaurtinib' of Supplementary Table 1),run:Lestaurtinib_02339_R2,Plate:MR001",0.0556 µM
same,potency estimated from few doses,"NUAK1; compound concentrations:100 nM and 1000 nM (sheet 'Lestaurtinib' of Supplementary Table 1),run:Lestaurtinib_02364_R2,Plate:MR002",0.0623 µM
same,potency estimated from few doses,"NUAK1; compound concentrations:100 nM and 1000 nM (sheet 'Lestaurtinib' of Supplementary Table 1),run:Lestaurtinib_02364_R3,Plate:MR002",0.0661 µM
same,potency estimated from few doses,"NUAK1; compound concentrations:100 nM and 1000 nM (sheet 'Lestaurtinib' of Supplementary Table 1),run:Lestaurtinib_02367_R1,Plate:MR003",0.0513 µM
same,potency estimated from few doses,"NUAK1; compound concentrations:100 nM and 1000 nM (sheet 'Lestaurtinib' of Supplementary Table 1),run:Lestaurtinib_02367_R3,Plate:MR003",0.078 µM
same,potency estimated from few doses,"NUAK1; compound concentrations:100 nM and 1000 nM (sheet 'Lestaurtinib' of Supplementary Table 1),run:Lestaurtinib_02381_R1,Plate:MR004",0.0859 µM
same,potency estimated from few doses,"NUAK1; compound concentrations:100 nM and 1000 nM (sheet 'Lestaurtinib' of Supplementary Table 1),run:Lestaurtinib_02407_R1,Plate:MR005",0.124 µM
same,potency estimated from few doses,"NUAK1; compound concentrations:100 nM and 1000 nM (sheet 'Lestaurtinib' of Supplementary Table 1),run:Lestaurtinib_02407_R2,Plate:MR005",0.2 µM
